# Bioassay records from PubChem BioAssay.
# TIM10 inh: growth inhibitors of TIM10 yeast strain. S. cerevisiae TIM10 strain growth, BacTiter-Glo luminescence, 24 h. inhibition, % at 10 µM. 330,000 compounds, 1.4% hits;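 active = inhibition of 40% or more at the single tested concentration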;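 note: wild-type TIM10 isogenic control strain grown at permissive 25 °C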
# SKKanGAS inh: SKKanGAS growth inhibition; 300,000 compounds, 1.3% hits; AID 1662; inhibition, % at 7.5 µM; S. pyogenes SKKanGAS, kanamycin growth, BacTiter-Glo, 6 h;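 active = mean replicate score, as percent of positive control median, at least 50; inconclusive = mean below 50 but one replicate at or above 50; inactive = mean and every replicate below 50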;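 note: strain carries kanamycin resistance gene driven by streptokinase promoter and grows in 40 µg/ml kanamycin; loss of luminescence reflects streptokinase promoter inhibition or plain growth inhibition; 0% = median of DMSO wells and 100% = positive control at its reference dose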
# PfHsp90 set2: inhibits growth of yeast expressing Plasmodium falciparum Hsp90; inhibition, % at 9.4 µM; 310,000 compounds, 0.32% hits; S. cerevisiae expressing PfHsp90, BacTiter-Glo ATP, 48 h; yeast lacking PDR1 and PDR3 efflux regulators;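 active = every replicate shows inhibition above about 80%, whatever the replicate mean, limit read from the data; inconclusive = mean inhibition reaches the set limit but some replicate falls short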;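 note: 0% = DMSO neutral controls and 100% = 20 µM radicicol positive controls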
# Calb FLC: C. albicans growth modulation with fluconazole. 300,000 compounds, 0.57% hits. AID 1979. C. albicans CaCi-2 (fluconazole-resistant clinical isolate) + fluconazole, Alamar Blue growth, 48 h. growth inhibition, % (concentration not given with the values);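 active = growth inhibition above about 58% in most replicates, limit read from the data, passing the limit was not always enough; inconclusive = exactly half the replicates above a set limit; inactive = most replicates below a set limit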;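 note: all wells also contain fluconazole at 8 µg/ml as a sub-toxic cotreatment; 0% = median of DMSO wells and 100% = median of geldanamycin control wells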
# tim10-1 inh: growth inhibitors of tim10-1 mutant yeast; S. cerevisiae tim10-1 ts strain growth, BacTiter-Glo, 24 h; inhibition, % at 20 µM; 330,000 compounds, 2.2% hits; AID 463190;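 active = inhibition of at least 40%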;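 note: mutant grown at 25 °C; 0% = DMSO wells with yeast and 100% = wells holding no yeast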
# tim23-1 inh: growth inhibitors of tim23-1 mutant yeast. S. cerevisiae tim23-1 growth, BacTiter-Glo luminescence, 24 h. 330,000 compounds, 1.3% hits. inhibition, % at 20 µM;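 active = growth inhibition of the mutant yeast at or above 50%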;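 note: temperature-sensitive mutant grown at 25 °C; plate controls were DMSO-treated mutant yeast for no effect and medium wells lacking yeast for full effect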
# * marks the source's active call; other numbers are inactive results; ? = inconclusive; / = no result shown. An excerpt weighted towards active compounds, which were near 4.7% of everything screened.
SMILES,TIM10 inh,SKKanGAS inh,PfHsp90 set2,Calb FLC,tim10-1 inh,tim23-1 inh
Cc1cccc(NC(=S)NC(=O)/C=C/c2ccco2)c1,-26.4,3.3,-19.7,-23.3,4.0,20.5
COc1cccc2sc(Nc3nnc(-c4ccccc4Cl)o3)nc12,-2.0,90.7*,-3.8,-0.2,5.4,4.1
C[C@@H]1CCC2[C@](C)(CO)[C@@H](O)CC[C@]2(C)[C@@]12C[C@](CO)(CC(=O)O)CO2 (stereo partly specified),-6.3,-3.0,-12.7,-12.3,-1.1,-1.5
CN1CCN(C(c2cccnc2)c2ccc3cccnc3c2O)CC1 (stereo unspecified),18.8,-7.8,/,88.9*,34.7,0.8
O=C(Nc1ccc2ccccc2c1)c1ccc(NS(=O)(=O)c2ccc(Br)s2)cc1,-9.3,96.1*,-33.6,1.8,-6.0,3.8
Cc1ccc(N2C(=O)C3CC(c4ccccc4)=C4C5C=CC(C6C(=O)N(c7ccc(C)cc7C)C(=O)C56)C4C3C2=O)c(C)c1 (stereo unspecified),12.3,5.0,1.4,-3.6,15.3,21.3
O=C(O)CCc1cc(I)c(Oc2ccc(O)c(I)c2)c(I)c1,/,96.5*,/,/,/,/
Cc1ccc(N=Cc2cccc(O)c2O)c(C)c1,28.0,57.2*,-46.6,18.0,36.0,41.6
Cc1oc2c(cc(NS(=O)(=O)c3ccc4c5c(cccc35)C(=O)N4)c3ccccc32)c1C(=O)OC(C)C,11.4,/,8.0,69.6,18.7,24.0
Cc1cccnc1Nc1nc(-c2ccccn2)cs1,34.5,106.0*,106.0*,-5.1,-29.5,10.2
CCCOc1ccc(/C=N/NC(=S)Nc2ccccc2[N+](=O)[O-])c(O)c1,/,101.9*,/,33.7,/,/
O=C(Cc1ccsc1)NNC(=O)c1ccc(F)cc1,-2.1,9.8,-2.7,5.5,2.4,-14.8
Nn1c(COc2ccccc2)nc2ccccc2c1=O,3.1,0.4,10.2,-4.9,-0.8,1.3
COCCCn1c(N)c(-c2nc3ccccc3n2C)c2nc3ccccc3nc21,27.8,8.6,43.8,-35.2,9.6,28.3
O=S(=O)(c1ccc2ccccc2c1)n1cccn1,15.9,-4.3,-12.3,6.1,18.0,15.2
O=C(NC1C2CC3CC(C2)CC1C3)C1CCCCC1 (stereo unspecified),11.5,14.7,-22.6,-20.3,23.3,15.3
Cc1[nH]n(C2=NCCS2)c(=O)c1N=Nc1cccc(C(F)(F)F)c1,-2.0,82.7*,-34.5,21.8,22.1,-8.3
O=[N+]([O-])c1ccc(-c2cnc(SC(c3ccccc3)c3ccccc3)[nH]2)cc1,5.2,61.7*,13.9,-16.5,-6.1,0.3
Cc1noc(C)c1C(=O)OCC(=O)NCc1ccccc1,6.7,/,25.8,/,2.2,11.0
COc1cc(/C=C2/SC(=S)N(Cc3ccccc3)C2=O)ccc1O,15.6,65.6*,-1.0,31.0,-0.7,41.9
CCOc1cc(/C=C2/N=C(c3ccc4c(c3)OCO4)OC2=O)ccc1OC(C)=O,30.4,/,-7.6,/,34.0,33.3
O=C(Nc1ccc(S(=O)(=O)N2CCOCC2)cc1)c1ccccc1F,7.8,3.1,5.3,0.5,11.4,15.7
O=C(N/N=C/c1ccc(O)cc1O)c1ccc(CN2C(=O)c3cccc4cccc2c34)cc1,-77.3,11.1,5.6,107.8*,13.7,3.2
CCOc1ccc(-n2c(C)cc(/C=C3/C(=N)N4C(=NC3=O)SN=C4S(C)(=O)=O)c2C)cc1,26.9,84.2*,-25.1,-4.7,32.2,33.6
Cc1ccc(NC(=O)CCNC(=O)c2ccc(Cl)cc2)nc1,-0.4,-16.5,-10.0,5.7,-25.3,1.8
SMILES,TIM10 inh,SKKanGAS inh,PfHsp90 set2,Calb FLC,tim10-1 inh,tim23-1 inh
CC(=O)c1ccc(NC(=S)NC(=O)/C=C/c2ccco2)cc1,10.5,6.6,-6.9,12.6,6.5,4.4
O=C(C[n+]1cc(Br)cc2ccccc21)c1ccc(Br)cc1,25.9,-4.0,12.8,-3.5,32.7,28.9
CCCCCCCOC(=O)C[N+](C)(C)CCOC1CC2CCC1(C)C2(C)C (stereo unspecified),/,?,-5.7,107.5*,/,/
CC1Cc2cc(S(=O)(=O)N3CCC(C(=O)NCc4ccco4)CC3)ccc2N1C(=O)C1CCC1 (stereo unspecified),9.2,-3.2,16.5,3.9,24.6,16.8
C/C(CC(=O)Nc1cc(C)ccn1)=N\NC(=O)c1cccc(C)c1O,-9.0,5.1,101.1*,93.7*,18.7,2.3
COc1ccccc1-n1c(SCC(=O)Nc2ccc(C)cc2)nc(O)cc1=O,12.8,63.4*,-1.9,-0.5,15.1,6.2
O=C1NC(=S)S/C1=C\C=C\c1ccc([N+](=O)[O-])o1,/,/,106.0*,/,/,/
